A selection: hits, their analogues and other compounds. The true share with any hit is near 3.3%.
PriA SSB inh – blocks PriA binding to SSB C-terminal tail | AlphaScreen SSBct-PriA binding, biotinylated peptide | inhibition, % at 33 µM | hit rate 0.6% among 430,000; in the data active means inhibition mostly above about 37%, no sharp cut-off; inactive means mostly below about 20%;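 further: plate controls were negative control peptide for no effect and reference peptide for full effect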
MazEF act – activators of E. coli MazEF toxin-antitoxin RNase; P0AE70; AID 504720; activation, % at 20 µM; hit rate 0.32% among 350,000; FAM/BHQ RNA-DNA oligo cleavage fluorescence, 5 h; in the data active means activation above about 50%
Target sequence (P0AE70 whole entry, looked up): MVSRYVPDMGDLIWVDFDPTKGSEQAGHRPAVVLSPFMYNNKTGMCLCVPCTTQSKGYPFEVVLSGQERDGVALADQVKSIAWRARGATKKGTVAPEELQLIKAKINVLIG
BoNT-A LC inh2 – inhibitors of Botulinum neurotoxin A light chain protease | inhibition, % at 10 µM | multiplex microsphere protease substrate cleavage, flow cytometry | hit rate 0.17% among 360,000 | AID 588499; further: plate controls were buffer without enzyme for full effect and enzyme alone for no effect
BoNT F protease – BoNT F light chain protease inhibition. Multiplex microsphere protease cleavage assay, flow cytometry. inhibition, % at 10 µM. hit rate 0.22% among 360,000. AID 588497; in the data active means inhibition above about 35%, passing the limit was not always enough; inconclusive means no clear call, values can overlap the other calls; further: plate controls were buffer without enzyme for full effect and enzyme alone for no effect
Anthrax LF prot – blocks Bacillus anthracis lethal factor protease | inhibition, % at 10 µM | hit rate 0.12% among 360,000 | multiplex microsphere protease cleavage assay, LF; further: plate controls were buffer without enzyme for full effect and enzyme alone for no effect
Bead autofluor – flagged as autofluorescent in microsphere protease counterscreen; compound autofluorescence counterscreen, microsphere flow cytometry; stronger effect = higher value; fluorescence intensity (no concentration beside the values); hit rate 3.1% among 360,000; AID 624483; in the data active means fluorescence intensity above about 16000; inconclusive means no clear call, values can overlap the other calls
Starred values were filed as active, the others as inactive; ? = inconclusive; nt = no result given; + = active, no number; ! = a repeat was not active. Unless noted, no stated cut-off is given here; in the data, active means inhibition above about 30%; inconclusive means no clear call, values can overlap the other calls; inactive means below that.

SMILES	PriA SSB inh	MazEF act	BoNT-A LC inh2	BoNT F protease	Anthrax LF prot	Bead autofluor
COc1ccc(NC(=O)CN(c2cccc(C(F)(F)F)c2)S(C)(=O)=O)cc1OC	5.1	-1.9	3.2	9.3	0.1	20812*
COC(=O)C1=C(NC(=O)c2cccc(OC)c2)CCS1	-40.7	2.3	-1.1	-1.5	-1.7	22750*
Cc1cc(NC(=O)CSc2nnc(COc3cccc(C)c3C)n2Cc2ccco2)no1	-12.5	0.7	?	3.3	-1.0	15465
COc1cc(Br)c(C(C)NC(=O)c2ccccc2)cc1OC (centres undefined)	1.5	7.2	-1.7	-4.1	-1.5	21305*
CC(C(=O)Nc1cccnc1)N1C(=O)c2ccccc2C1=O (centres undefined)	-18.9	-0.5	0.8	11.8	0.8	9496
Cc1nc(-c2ccccn2)cc2nn(CC(=O)Nc3ccc(Cl)cc3)c(=O)n12	0.0	nt	nt	nt	nt	nt
CC12CCC(C(=O)NCc3ccccn3)(OC1=O)C2(C)C (centres undefined)	9.9	2.8	-0.2	-13.1	-1.8	3759
COc1ccc(-c2nc(C#N)c(N3CCCCCC3)o2)cc1	8.3	-5.7	-1.7	-12.0	-4.5	12877
O=C(O)C1C(c2ccccc2)C(C(=O)Oc2ccccc2)C1c1ccccc1 (centres undefined)	-2.7	2.6	-1.5	-5.5	0.1	24658*
CCOC(=O)c1c(-c2ccccc2)oc2ccc(O)c(CN3CCCC3)c12	-3.0	12.5	-1.6	-6.8	-4.2	17165*
O=C(NCCC1=CCCCC1)C1CCN(S(=O)(=O)N2CCOCC2)CC1	-14.5	-13.3	-2.0	-4.1	-1.6	20881*
Cc1ccc(-c2ccc(=O)[nH]n2)cc1	-4.3	3.7	-2.2	-3.2	0.6	21252*
CC(C)COC(=O)CNc1n[nH]c(=S)[nH]c1=O	0.0	2.6	-0.6	-6.9	1.2	10488
Cc1ccc(CNC(=O)C2CCCN(Cc3cnn(-c4ccccc4)c3-n3cccc3)C2)cc1 (centres undefined)	-3.9	-17.5	?	-2.8	-3.5	21776*
O=C(O)C1OC2OC3(CCCCC3)OC2C2OC3(CCCCC3)OC12 (centres undefined)	-14.5	-4.2	3.2	35.7*	-0.8	2111
NNC(=O)c1ccc2[nH]c3c(c2c1)CCCC3	0.7	8.3	-0.7	-2.7	2.1	4272
CCCCCS(CC1CC1(Cl)Cl)=NS(=O)(=O)c1ccc(C)cc1 (centres undefined)	-6.1	nt	nt	nt	nt	nt
CC(=NNc1nc2ccccc2s1)c1ccc(Br)s1	24.9	nt	nt	nt	nt	nt
Cc1ccccc1C(=O)Nc1ccccc1C(=O)NCc1ccccc1	-21.9	-2.4	-0.4	-1.6	-2.9	21881*
COc1ccc(CCNC(=O)Cc2csc(Nc3ccccc3)n2)cc1	5.0	nt	nt	nt	nt	nt
CCc1cnc2c(c1NCCCn1ccnc1)c(=O)n(C)c(=O)n2C	5.0	nt	nt	nt	nt	nt
CCCCCOC(=O)CSc1n[nH]c(=O)[nH]c1=O	-9.0	10.1	2.3	3.9	1.9	22105*
CC1=CC(=O)C(C(C)C)=C/C1=C(\c1cc(C(C)C)c(O)cc1C)c1ccccc1S(=O)(=O)O	59.0*	nt	nt	nt	nt	nt
COc1ccc2c3c(c(=O)oc2c1OCC(=O)O)CCCC3	-13.8	1.6	-0.2	-6.2	-1.4	2562
CCN(CC)C(=O)C1CCN(c2ncnc3c2cnn3-c2ccc(C)cc2C)CC1	-11.4	-5.9	-0.2	7.1	0.0	3693
SMILES	PriA SSB inh	MazEF act	BoNT-A LC inh2	BoNT F protease	Anthrax LF prot	Bead autofluor
Cn1c(CNC(=O)c2cccs2)nnc1SCC(=O)Nc1ccc(Cl)cc1	-11.7	-6.5	?	0.3	-4.0	21585*
CCOCCSc1nnc(CNC(=O)c2ccccc2)o1	1.0	nt	nt	nt	nt	nt
COc1ccccc1NC(=O)c1ccccc1-c1nc(-c2ccccc2OC)no1	-12.7	-5.7	-5.4	-6.4	-3.5	21774*
CC(C)C(=O)Nc1ccc(SCc2cccnc2)nn1	0.0	nt	nt	nt	nt	nt
CSc1nnc(NC(=O)c2ccccc2Cl)s1	-5.0	nt	nt	nt	nt	nt
CCN(CC)CCCn1c(=S)[nH]c2cc(C(=O)OC)ccc2c1=O	-21.9	-9.9	0.9	-2.6	-1.0	23192*
Cc1nc2ncnn2c(C)c1CCC(=O)NCCC1=CCCCC1	-12.3	11.4	-0.7	-2.5	-1.5	20756*
NNC(=O)c1ccc(OCC(O)CN2CCN(c3ccccc3)CC2)cc1 (centres undefined)	3.0	nt	nt	nt	nt	nt
C#CCn1cc(C=NNc2nc3ccccc3[nH]2)c2ccccc21	44.0*	nt	nt	nt	nt	nt
COC(=O)CNC(=O)/C=C/c1ccc(OC)cc1	-6.3	-0.2	0.3	-1.3	-5.9	19785*
CN(C)N1C(N)=C(C#N)C(c2ccsc2)C2=C1CCCC2=O (centres undefined)	-4.4	-3.1	0.3	-7.0	-1.6	2258
Cc1noc(-c2c(NC(=O)C3(c4cccs4)CCCC3)sc3c2CCOC3)n1	-14.0	nt	nt	nt	nt	nt
CS(=O)(=O)N1CCC(C(=O)NCCc2csc(-n3cccn3)n2)CC1	-17.0	nt	nt	nt	nt	nt
COc1ccc(N=c2oc3c(OC)cccc3cc2C(=O)NCc2ccco2)cc1OC	9.5	343.5*	?	-0.6	-7.2	19539*
CCN(C(=O)c1ccc(Cl)c([N+](=O)[O-])c1)c1ccccc1	-0.7	1.5	0.1	-13.9	-8.9	3687
Cn1c(C=O)c(C#CC(C)(C)O)c2ccccc21	-5.7	-5.8	1.0	-4.2	2.4	4072
COc1ccc(NC(=O)c2sccc2SCc2cccc(C(F)(F)F)c2)cc1	-63.4	-7.8	-0.8	-5.3	-6.2	8053
Cn1c(=O)oc2cc(S(=O)(=O)N3CCN(c4cccc(Cl)c4)CC3)ccc21	-9.6	-25.3	2.3	0.7	0.0	22890*
CCCc1cc(=O)[nH]c(SCc2ccccc2Cl)n1	-2.7	-1.3	-0.2	-0.4	-2.5	20635*
Cc1nc(Oc2ccc(Cl)cc2)c2oc3ccccc3c2n1	1.3	-3.1	?	-1.0	0.6	20568*
CC1Cc2ccccc2N1C(=O)COC(=O)c1ccccc1NCCO (centres undefined)	-18.9	4.2	-4.2	-0.5	0.3	6754
COc1ccc(-c2noc(CCC(=O)NCc3cccnc3)n2)cc1OC	-20.7	-1.4	0.8	-14.6	-2.8	9256
CCCCNC(=S)N/N=C1\C(=O)c2cccc3cccc1c23	nt	13.1	6.8	8.3	7.4	20454*
CN(C)CC1CSCCCN1C(=O)Cc1ccccc1Cl (centres undefined)	11.0	nt	nt	nt	nt	nt
c1ccc(CN2CCN(c3nc(-c4ccccn4)nc4ccccc34)CC2)cc1	-9.9	5.1	-0.8	-0.3	3.2	3316
SMILES	PriA SSB inh	MazEF act	BoNT-A LC inh2	BoNT F protease	Anthrax LF prot	Bead autofluor
O=S(=O)(c1ccc(N2CC=C(c3ccccc3)CC2)nc1)N1CCCC1	0.1	0.1	?	-6.4	-1.3	24332*
N#Cc1nc(-c2ccccc2)oc1N1CCCCC1	3.2	2.4	-1.1	-4.3	-5.3	8227
COc1ccc(-n2c(CNc3ccc(C)cc3)nnc2SCC(=O)Nc2nc(-c3ccccc3)cs2)cc1	-7.0	-9.5	?	-0.9	1.0	24302*
CCC(=O)Nc1ccccc1C(=O)OCC(=O)c1ccc2ccccc2c1	-38.3	3.9	-0.6	-0.7	-4.1	23453*
O=C(Nc1cc(Sc2ccccn2)cc([N+](=O)[O-])c1)c1cccc(Cl)c1	6.4	76.1*	0.6	-2.7	-2.1	1956
COC(=O)NC1CSCC1OC(=O)CN1C(=O)c2ccccc2C1=O (centres undefined)	-7.7	-1.9	-1.9	-2.5	-1.4	20984*

From PubChem
